HCMV inh = inhibitors of human cytomegalovirus | HFF cells, HCMV-luciferase reporter, 72 h; active compounds read low | activity change, negative = inhibition, % at 57.5 µM | actives 4.5% (n = 410,000) | AID 1259415; in the data active = activity change below about -60%; inconclusive = no clear call, values can overlap the other calls; inactive = above about -39%
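HFF cells seeded 16 h at 37C, treated with compounds, infected with luciferase-reporter HCMV at MOI 1 PFU/cell; luciferase read at 72 h post infection, normalized to buffer-only and Salinomycin controls.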
LASV entry inh = Lassa virus entry inhibition | Lassa virus pseudotype entry inhibition, cell reporter | Potency, µM (doses to about 37.9 µM), usual class: inhibitors | actives 1.2% (n = 300,000); calls by dose curve; tested in HEK293 cells; also: nearly all actives have a fitted effect of over 50% in size
Pf growth 48h = inhibits P. falciparum growth in the first generation, 48 h. P. falciparum luciferase growth in erythrocytes, 48 h. Potency, µM (doses to about 28.7 µM), hits mostly inhibitors. actives 5.9% (n = 310,000). AID 504832
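In quantitative HTS format, infected erythrocytes bearing luciferase-reporter parasites were treated for a single generation at 37 C. Luminescence after adding detection reagent served as the growth measure.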
Pf growth 96h = P. falciparum growth inhibition at 96 hours; Potency, µM (top dose mostly 28.7 µM), usual class: inhibitors; AID 504834; actives 6.9% (n = 320,000); P. falciparum luciferase reporter growth, 96 h
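Cell-based qHTS: luciferase-tagged P. falciparum in erythrocytes (2% hematocrit, 0.05% parasitemia final) incubated with compounds for 96 hours, 37 C, 5% CO2; luciferase detection reagent then added and luminescence measured.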
MARV entry inh = Marburg virus entry inhibition; Marburg virus pseudotyped entry inhibition, cell reporter; Potency, µM (series often up to 37.8 µM), actives largely listed as inhibitors; actives 1.8% (n = 300,000); calls by dose curve; tested in HEK293 cells
HCV inhibitor = blocks hepatitis C virus. actives 3.4% (n = 340,000). Potency, µM (doses to about 41.8 µM), most hits filed as inhibitors. Huh7.5.1 HCVcc-Cre infection, luciferase reporter, 44 h
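Reporter virus HCVcc-Cre (~0.5 moi) infects cells exposed to compound; seeding density 1,000 cells/well with 4 h settling beforehand. Luminescence, 15 sec read, taken 44 h post-infection following a 15 min RT substrate incubation.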
Numbers stand for hits; – = inactive; ? = inconclusive; · = no result shown; ! = a repeat was not active; [ ] = another dose, or the depositor's remark. This is a sample that favours compounds with a hit; in the whole collection about 14% have one here. Unless noted, calls follow the shape of the dose curve; as a rule, active = well fitted inhibition curve with a large enough effect; inconclusive = small, poorly fitted or top-dose-only effect, or another doubt; inactive = no such curve, though single readings can be large or run the other way.

SMILES	HCMV inh	LASV entry inh	Pf growth 48h	Pf growth 96h	MARV entry inh	HCV inhibitor
COc1cccc(/C=N/NC(=O)c2cc3c(OC)ccc(OC)c3[nH]2)c1O	-99	·	·	?	·	2.5µM
COc1ccc(CC(=O)NC2CC2)cc1OC	·	·	–	–	·	–
CCNS(=O)(=O)c1ccc(NC(=O)c2ccccc2OCC)cc1	–	–	–	·	–	5.6µM
COc1ccc(O[C@H]2C=C[C@@H](c3ccccc3)O[C@H]2COC(=O)CCC(C)=NO[C@H](C)c2cn([C@@H]3COC[C@@H]3O)nn2)cc1	·	–	·	·	–	·
O=C(O)Cn1c(C(=O)Nc2nc(-c3ccccc3Cl)cs2)cc2ccccc21	–	·	–	?	·	·
COc1ccc(N2CCN(S(=O)(=O)c3ccc4c(c3)CCCC4)CC2)c([N+](=O)[O-])c1	-86	?	–	–	?	5µM
CCOC(=O)CNC(=O)C(CO)NC(=O)OCc1ccccc1 (stereo not drawn)	-100	–	–	?	–	–
COCCN(CCOC)Cc1c(O)ccc2c1O/C(=C\c1ccc(C)o1)C2=O	-88	–	·	?	–	–
CCN1CCN(Cc2cccc(Oc3ccccc3)c2)CC1	–	?	·	–	?	–
CCOC(=O)NC(NC(=S)Nc1ccc(OC)cc1)C(Cl)(Cl)Cl (stereo not drawn)	–	?	–	?	?	–
O=C(Nc1cc(-c2ccc(Cl)cc2)no1)c1ccc(F)cc1	–	?	·	·	–	·
CC(C)C[C@H](NC(=O)[C@@H]1Cc2c([nH]c3ccccc23)C2c3ccccc3C(=O)N21)C(=O)NCC1CCCO1 (stereo partly drawn)	–	·	?	9.3µM	·	?
Cc1ccccc1OCC(O)CO (stereo not drawn)	·	·	–	–	·	·
O=C(c1ccc(COc2ccccc2)o1)N1CCN(S(=O)(=O)c2ccccc2Cl)CC1	–	·	13µM	?	·	?
COC(=O)c1ccccc1NC(=O)Cn1nc(C(F)(F)F)c2c1CCCC2	?	–	·	·	?	·
COCCOC(=O)c1c(NC(=O)CN2CCOCC2)sc(C(N)=O)c1C	–	–	–	·	–	–
CCC(=O)c1ccc(OCC(=O)OCC(=O)c2c(N)n(C)c(=O)n(C)c2=O)cc1	–	–	–	–	–	–
CN(C(=O)c1cccc(NC(=O)Cc2ccc(NC(=O)C3CCCN(C(=O)C4CCCCC4)C3)cc2)c1)C1CC1 (stereo not drawn)	–	·	·	·	·	–[8.37 µM]
O=C(/C=C/c1ccc(O)cc1)c1ccc(O)cc1O	–	?	?	?	10µM!	–
CCC(=O)OC1=CN(Cc2ccccc2)S(=O)(=O)c2ccccc21	–	–	·	·	–	·
O=C1C=C(c2n[nH]nc2-c2ccccc2)C[C@@H](c2ccc(F)cc2)C1	–	·	·	·	·	·
COc1ccc(Nc2nc(N3CCOCC3)nc(N3CCOCC3)n2)cc1Cl	–	–	–	–	?	10µM
COc1ccccc1-c1noc2nc(OCc3ccc(F)cc3)ccc12	–	·	·	·	·	·
Cc1ccc(CN(Cc2ccco2)C(=O)c2cccc(C)c2)cc1	–	–	·	·	–	·
Cc1noc(C)c1C(=O)N1CCCC(Nc2ccc(C(C)C)cc2)C1 (stereo not drawn)	–	·	–	–	·	–
SMILES	HCMV inh	LASV entry inh	Pf growth 48h	Pf growth 96h	MARV entry inh	HCV inhibitor
COc1ccc(N2CCN(C(=O)CCCn3c(=O)[nH]c4ccsc4c3=O)CC2)cc1	–	·	·	7.4µM	–	–
Cc1ccc(CCNS(=O)(=O)c2cc(-c3cc(C)no3)ccc2C)cc1	–	–	·	·	·	·
CC(=O)C1C(N2CC2)CC2C3CCC4=CC(=O)CCC4(C)C3CCC21C (stereo not drawn)	-63	?	·	·	?	0.56µM
CCOC(=O)Cn1c(=O)c(F)cn(Cc2ccc(OC)c([N+](=O)[O-])c2)c1=O	–	–	–	10µM	?	–
Oc1cccc(Nc2nccc3[nH]c(-c4cccc(OC(F)(F)F)c4)nc23)c1	–	·	·	·	·	·
CC(C)(C)c1ccc(C2NC(=O)c3n[nH]c(-c4cccs4)c32)cc1 (stereo not drawn)	-91	–	·	·	?	·
CCCc1cc(N2CCN(C(=O)c3ccco3)CC2)n2c(nc3ccccc32)c1C#N	?	?	11.7µM	·	?	?
COc1ccc(CCNC(=O)c2cnn(-c3ccc(F)cc3)c2C2CCN(C(=O)OC(C)(C)C)CC2)cc1OC	–	?	·	·	·	·
COc1ccc(C(=O)NCC(O)COc2ccc(C(C)(C)C)cc2)cc1[N+](=O)[O-] (stereo not drawn)	·	?	–	6.6µM	?	?
O=C(CCCn1c(=S)[nH]c2ccsc2c1=O)Nc1ccc2c(c1)OCCO2	-75	·	–	–	–	–
CCCOc1ccccc1OCC(=O)Nc1ccc(S(=O)(=O)N2CCCC2)cc1	–	–	–	?	?	10µM
COC(=O)C1=C(c2ccccc2OCc2ccccc2)C[C@@H]2CC[C@H]1N2C(=O)NCc1ccc(C(F)(F)F)cc1	–	·	13µM	?	–	10µM
CCC(=O)N1CCc2cc(CNC(=O)c3cccc(N(C)C)c3)ccc21	–	–	·	·	·	·
CCOc1cc2[nH]c(=O)n(CCCCC(=O)N3CCN(c4cccc(Cl)c4)CC3)c(=O)c2cc1OCC	–	?	·	·	·	·
COC(=O)c1nnc(SC)nc1C(=O)OC	·	·	·	·	–	·
Brc1ccc(CSc2ncn[nH]2)cc1	–	–	·	–	–	–
CC(C)(C)c1csc(N/N=C/c2cccnc2)n1	–	?	13µM	?	?	?
COc1ccc2cc(C#N)c(SCC(=O)N3CCCC3)nc2c1	–	–	–	–	?	?
CCOC(=O)C(CC)/C(C)=N\NC(=O)c1ccccc1O (stereo not drawn)	-90	–	–	–	?	–
CCCC12CN3CC(CCC)(CN(C1)C3c1ccccc1)C2=O (stereo not drawn)	–	–	·	·	·	·
O=C(Nc1ccccn1)c1ccc(CN(c2ccccc2)S(=O)(=O)c2ccccc2)cc1	?	?	–	–	?	?
Clc1ccc(-c2nnc(NC3=NCCCCC3)o2)cc1	?	?	–	–	1.6µM	?
Cc1ccc(-c2cnc3ccccc3n2)cc1C	–	·	–	?	·	–
CC12CCC(=O)C=C1CCC1C2CCC2(C)C(O)(C(=O)CO)CCC12O (stereo not drawn)	-65	–	·	·	–	–
CN1CCC(NCCC(c2ccc(F)cc2)c2ccc(Cl)cc2)CC1 (stereo not drawn)	-97	?	1.7µM	1.9µM	?	2µM
C/C(CCC(=O)OC[C@@H]1O[C@H](C#Cc2ccccc2)C=C[C@@H]1Oc1ccc(C)cc1)=N/OC[C@@H](O)[C@H]1O[C@H]2OC(C)(C)O[C@H]2[C@@H]1O	·	·	·	·	–	·
COc1ccc2nc(Nc3nc(CSc4nnc(C)s4)cc(=O)[nH]3)nc(C)c2c1	·	–	?	?	–	–[0.335 µM]
